The full ranking holds about 81,000 sequences; the median of “one-hybrid fitness for binding parS DNA” is about -0.17, and the highest 2% start at about 0.51. The full list was thinned out, with the highest values kept by preference.
B1: Caulobacter ParB omega fusion; a variant is named by its letters at X, in order, B8GW30 (parent)
chain: MESVVVGEPGMSEGRRGLGRGLSALLGEVDAAPAQAPGEQLGGSREAPIEILQRNPDQPRRTFREEDLEDLSNSIREKGVLQPILVRPSPDTAGEYQIVAGERAWRAAQRAGLKTVPIMVRELDDLAVLEIGIIENVQRADLNVLEEALSYKVLMEKFERTQENIAQTIGKSXSHVANXMRLLXLPDEVQSYLVSGELTAXHARAIAAAADPVALAKQIIEGGLSVRETEALARKAPNLSAGKSKGGRPPRVKDTDTQALESDLSSVLGLDVSIDHRGSTGTLTITYATLEQLDDLCNRLTRGI

Variants of: B1
Assay: one-hybrid fitness for binding parS DNA (scaled: cognate 1, non-cognate 0); higher = stronger binding
Conditions: with parS DNA site
How it was run: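 In E. coli USO, a HIS3 reporter with its site placed 19 bp from the promoter was used to select Caulobacter ParB variants randomised at four specificity codons. Growth lasted 48 hours at 37°C on histidine-free M9 containing 0.1 mM IPTG and 5 mM 3-AT. Fitness was taken as the log change in variant-to-wild-type read ratio from Illumina sequencing of pre- and post-selection plasmids, rescaled between the non-cognate and cognate sites.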

Row | Variant | one-hybrid fitness for binding parS DNA
1 | SIFS | ≤ 0.2
2 | QSTM | ≤ 0.2
3 | HPTI | ≤ 0.2
4 | RRIA | 0.828
5 | RPPA | ≤ 0.2
6 | NRIA | ≤ 0.2
7 | RRPA | 0.574
8 | RCPA | 0.432
9 | NRNI | ≤ 0.2
10 | YNMN | ≤ 0.2
11 | KQFG | ≤ 0.2
12 | NYTR | ≤ 0.2
13 | EPTE | ≤ 0.2
14 | PWQI | ≤ 0.2
15 | FKHA | ≤ 0.2
16 | RRKT | 0.59
17 | RRVK | ≤ 0.2
18 | RRKE | ≤ 0.2
19 | RRVF | ≤ 0.2
20 | RRVT | 0.607
21 | NRKT | ≤ 0.2
22 | VTCL | ≤ 0.2
23 | GDYG | ≤ 0.2
24 | HEET | ≤ 0.2

Row | Variant | one-hybrid fitness for binding parS DNA
25 | ALQS | ≤ 0.2
26 | RATT | 0.915
27 | RITT | 0.931
28 | RETT | ≤ 0.2
29 | RITM | 0.319
30 | RHTT | 0.868
31 | RATK | ≤ 0.2
32 | RITF | 0.254
33 | RPTT | ≤ 0.2
34 | RHTR | ≤ 0.2
35 | RCTT | 0.949
36 | RHTQ | ≤ 0.2
37 | RATQ | ≤ 0.2
38 | VVST | ≤ 0.2
39 | HWNY | ≤ 0.2
40 | MEIG | ≤ 0.2
41 | RTTT | 0.917
42 | RMTT | 0.945
43 | RRTY | 0.398
44 | RLTR | ≤ 0.2
45 | RRTF | ≤ 0.2
46 | RTTF | 0.253
47 | RTTD | ≤ 0.2
48 | RMTL | ≤ 0.2

Row | Variant | one-hybrid fitness for binding parS DNA
49 | RLTT | 0.956
50 | RRTT | 0.565
51 | RLTY | 0.48
52 | RMTY | 0.497
53 | VTRD | ≤ 0.2
54 | SSGG | ≤ 0.2
55 | QKKR | ≤ 0.2
56 | CTAV | ≤ 0.2
57 | PDQD | ≤ 0.2
58 | DVDG | ≤ 0.2
59 | DFTT | ≤ 0.2
60 | RKTT | 0.754
61 | RKTF | ≤ 0.2
62 | RDTT | ≤ 0.2
63 | RSTR | ≤ 0.2
64 | RFTD | ≤ 0.2
65 | RFTT | 0.836
66 | RKTY | 0.353
67 | RSTT | 0.895
68 | CALF | ≤ 0.2
69 | HDLT | ≤ 0.2
70 | WILE | ≤ 0.2
71 | CTPG | ≤ 0.2
72 | CPIR | ≤ 0.2

Row | Variant | one-hybrid fitness for binding parS DNA
73 | QLLW | ≤ 0.2
74 | TAMD | ≤ 0.2
75 | VFPY | ≤ 0.2
76 | RKKQ | ≤ 0.2
77 | RKKC | 0.694
78 | RKVC | 0.868
79 | RKKR | ≤ 0.2
80 | RKVP | ≤ 0.2
81 | RKVQ | ≤ 0.2
82 | WLFR | ≤ 0.2
83 | ESLF | ≤ 0.2
84 | DFNL | ≤ 0.2
85 | RNFC | 0.627
86 | RNAP | ≤ 0.2
87 | RNAN | 0.301
88 | RNAC | 0.754
89 | RNFQ | ≤ 0.2
90 | RNFM | ≤ 0.2
91 | AKFS | ≤ 0.2
92 | MTSR | ≤ 0.2
93 | VNNR | ≤ 0.2
94 | RRHD | ≤ 0.2
95 | RRHP | ≤ 0.2
96 | RRHN | 0.689

Row | Variant | one-hybrid fitness for binding parS DNA
97 | RRHH | ≤ 0.2
98 | RRHK | ≤ 0.2
99 | RRHS | 0.645
100 | LFLC | ≤ 0.2
101 | DLIT | ≤ 0.2
102 | RDNY | ≤ 0.2
103 | TIRM | ≤ 0.2
104 | VENG | ≤ 0.2
105 | NEVT | ≤ 0.2
106 | GRRY | ≤ 0.2
107 | QQLD | ≤ 0.2
108 | MQRR | ≤ 0.2
109 | PCLL | ≤ 0.2
110 | ARAW | ≤ 0.2
111 | RIVM | 0.281
112 | RIVQ | ≤ 0.2
113 | RIKQ | ≤ 0.2
114 | RIKC | 0.805
115 | RIKR | ≤ 0.2
116 | RIVC | 0.942
117 | MKRV | ≤ 0.2
118 | RFFY | 0.269
119 | RFAN | 0.372
120 | RFFN | 0.262

Row | Variant | one-hybrid fitness for binding parS DNA
121 | RFAC | 0.91
122 | RFFC | 0.674
123 | NFAC | ≤ 0.2
124 | WGLC | ≤ 0.2
125 | MPTN | ≤ 0.2
126 | GFLD | ≤ 0.2
127 | EFEC | ≤ 0.2
128 | RQAY | 0.444
129 | RQFG | 0.917
130 | RQAG | 1
131 | RQFN | 0.363
132 | RQAR | ≤ 0.2
133 | RQFD | ≤ 0.2
134 | WVPR | ≤ 0.2
135 | RQQS | 0.987
136 | RQWH | ≤ 0.2
137 | RQAP | ≤ 0.2
138 | RQQP | ≤ 0.2
139 | RQSN | 0.438
140 | RQAS | 0.988
141 | RQQD | ≤ 0.2
142 | RQSP | ≤ 0.2
143 | RQAH | ≤ 0.2
144 | RQWP | ≤ 0.2

Row | Variant | one-hybrid fitness for binding parS DNA
145 | RQSS | 0.979
146 | RQWS | 0.959
147 | KHSR | ≤ 0.2
148 | ICNS | ≤ 0.2
149 | TSSN | ≤ 0.2
150 | FLHK | ≤ 0.2
151 | SFKN | ≤ 0.2
152 | PRKR | ≤ 0.2
153 | NSVS | ≤ 0.2
154 | GRDV | ≤ 0.2
155 | RQFP | ≤ 0.2
156 | RQCN | 0.416
157 | RQLP | ≤ 0.2
158 | RQLN | 0.439
159 | RQYP | ≤ 0.2
160 | RQLS | 1.02
161 | RQFS | 0.957
162 | RQYS | 1
163 | RQCH | ≤ 0.2
164 | RQFH | ≤ 0.2
165 | RQYN | 0.393
166 | RQCS | 0.976
167 | AMKF | ≤ 0.2
168 | SCQY | ≤ 0.2

Row | Variant | one-hybrid fitness for binding parS DNA
169 | YPKA | ≤ 0.2
170 | IKCR | ≤ 0.2
171 | AFFR | ≤ 0.2
172 | MTRW | ≤ 0.2
173 | RQGS | 0.978
174 | RQRN | 0.451
175 | RQHP | ≤ 0.2
176 | RQRD | ≤ 0.2
177 | RQGP | ≤ 0.2
178 | RQGN | 0.441
179 | RQHN | 0.425
180 | RQRS | 0.918
181 | RQHS | 0.988
182 | KTML | ≤ 0.2
183 | PITI | ≤ 0.2
184 | GSLR | ≤ 0.2
185 | VPIR | ≤ 0.2
186 | RREK | ≤ 0.2
187 | RHEG | 0.898
188 | RTEQ | ≤ 0.2
189 | RHEH | ≤ 0.2
190 | RDEG | ≤ 0.2
191 | RREY | 0.295
192 | RREG | 0.915

Row | Variant | one-hybrid fitness for binding parS DNA
193 | RTEF | 0.202
194 | RTEG | 0.893
195 | RHEP | ≤ 0.2
196 | RPEG | ≤ 0.2
197 | RCEG | 0.915
198 | TLIV | ≤ 0.2
199 | SWMS | ≤ 0.2
200 | PFMN | ≤ 0.2
201 | ASAS | ≤ 0.2
202 | TTEV | ≤ 0.2
203 | EKIY | ≤ 0.2
204 | VYPH | ≤ 0.2
205 | PRMG | ≤ 0.2
206 | VNWT | ≤ 0.2
207 | LVHA | ≤ 0.2
208 | SFKQ | ≤ 0.2
209 | RIEI | ≤ 0.2
210 | RKEF | ≤ 0.2
211 | RAEP | ≤ 0.2
212 | RAEG | 0.852
213 | RIED | ≤ 0.2
214 | RKED | ≤ 0.2
215 | RMEG | 0.86
216 | RAEH | ≤ 0.2

Row | Variant | one-hybrid fitness for binding parS DNA
217 | RIEG | 0.771
218 | RMEI | ≤ 0.2
219 | RMEL | ≤ 0.2
220 | RKEG | 0.949
221 | HTCW | ≤ 0.2
222 | CSFT | ≤ 0.2
223 | DPQT | ≤ 0.2
224 | PMYE | ≤ 0.2
225 | ASIR | ≤ 0.2
226 | REEG | ≤ 0.2
227 | RSEG | 0.802
228 | DFEG | ≤ 0.2
229 | RLED | ≤ 0.2
230 | RFEG | 0.731
231 | NFEG | ≤ 0.2
232 | RLEN | 0.4
233 | RLEG | 0.925
234 | RGEG | 0.474
235 | HYRI | ≤ 0.2
236 | IEVV | ≤ 0.2
237 | YPPA | ≤ 0.2
238 | NRYK | ≤ 0.2
239 | SSLC | ≤ 0.2
240 | PCWL | ≤ 0.2

Row | Variant | one-hybrid fitness for binding parS DNA
241 | TTWY | ≤ 0.2
242 | CCRS | ≤ 0.2
243 | RMAP | 0.205
244 | RMAD | 0.207
245 | RMFY | 0.492
246 | RMFK | ≤ 0.2
247 | RMFG | 1
248 | RMAG | 1.01
249 | LSRQ | ≤ 0.2
250 | RFMR | ≤ 0.2
251 | RIIF | ≤ 0.2
252 | RIIM | 0.273
253 | RIPM | ≤ 0.2
254 | RIPY | 0.232
255 | RIIC | 0.901
256 | RIPC | 0.626
257 | SCFV | ≤ 0.2
258 | QTMW | ≤ 0.2
259 | SRTC | ≤ 0.2
260 | RIQT | 0.886
261 | RIQN | 0.449
262 | RIQP | ≤ 0.2
263 | RICD | ≤ 0.2
264 | RIGQ | 0.204

Row | Variant | one-hybrid fitness for binding parS DNA
265 | RIWT | 0.83
266 | RIWN | 0.455
267 | RIGK | ≤ 0.2
268 | RIGT | 0.924
269 | RICK | 0.208
270 | RICT | 0.853
271 | RIWF | 0.282
272 | LPLM | ≤ 0.2
273 | WSVC | ≤ 0.2
274 | AQMM | ≤ 0.2
275 | DELW | ≤ 0.2
276 | QKSV | ≤ 0.2
277 | HVTI | ≤ 0.2
278 | GLLA | ≤ 0.2
279 | RIDR | ≤ 0.2
280 | RINN | 0.469
281 | RINP | ≤ 0.2
282 | RINT | 0.914
283 | RIST | 0.929
284 | RIYD | ≤ 0.2
285 | RIYP | 0.203
286 | RIDT | 0.725
287 | RIYT | 0.926
288 | RISF | 0.21

Row | Variant | one-hybrid fitness for binding parS DNA
289 | RISQ | ≤ 0.2
290 | RIDF | 0.257
291 | NRPF | ≤ 0.2
292 | CRDC | ≤ 0.2
293 | QFLC | ≤ 0.2
294 | PTYG | ≤ 0.2
295 | RARL | ≤ 0.2
296 | GSHT | ≤ 0.2
297 | MNLG | ≤ 0.2
298 | RIRR | ≤ 0.2
299 | RIRT | 0.848
300 | RIRK | ≤ 0.2
301 | WPQC | 0.245
302 | SGVD | ≤ 0.2
303 | RIAS | 1.04
304 | RIFS | 0.995
305 | RIFP | 0.206
306 | RIAD | 0.212
307 | RIFD | ≤ 0.2
308 | RIAN | 0.432

Source: a collection of fitness landscapes (doi:10.1016/j.celrep.2020.107928)
